Source: PubChem BioAssay AID1159580 (chemical genetic matrix, 2015)
Where “and” joins values, the source holds several entries; their conditions need not be identical. Equal values may be shown once. Screen size: about 5,500 compounds; about 2,000 (36%) were called active. About 18% were inconclusive and are not listed. No stated cut-off is given here; in the data, active means normalized growth mostly below about 0.91 (no sharp cut-off); inconclusive means no clear call, values can overlap the other calls; inactive means mostly above about 0.92. Some of the results follow.

Experiment: chemical genetic growth profiling, strain panel (AID 1159580);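 further: tested at 20 µM; growth read once vehicle control cultures reached saturation at 30 °C; 1 = growth at the plate median or of vehicle wells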
Conditions: S. cerevisiae deletion strains, growth OD

Measured: normalized growth

CC1COc2c(N3CCN(C)CC3)c(F)cc3c(=O)c(C(=O)O)cn1c23 (stereo not drawn)
inactive: locus YAL013W, strain DEP1, stronger effect = lower value 0.993 | locus YAL021C, strain ccr4, stronger effect = lower value 0.99 | locus YAL026C, strain drs2, stronger effect = lower value 0.987 | locus YAL030W, strain snc1, stronger effect = lower value 0.988 | locus YAL040C, strain CLN3, stronger effect = lower value 1.03 | locus YBL061C, strain skt5, stronger effect = lower value 0.983 | locus YBR009C, strain hhf1, stronger effect = lower value 1 | locus YBR021W, strain FUR4, stronger effect = lower value 1.01 | locus YBR023C, strain chs3, stronger effect = lower value 0.98 | locus YBR171W, strain sec66, stronger effect = lower value 0.964 | locus YBR229C, strain ROT2, stronger effect = lower value 1.01 | locus YBR231C, strain swc5, stronger effect = lower value 0.991 | locus YBR279W, strain paf1, stronger effect = lower value 0.992 | locus YCL011C, strain gbp2, stronger effect = lower value 0.98 | locus YCL016C, strain dcc1, stronger effect = lower value 0.985 | locus YCL029C, strain bik1, stronger effect = lower value 1.01 | locus YCL061C, strain MRC1 (second series), stronger effect = lower value 1 | locus YCL061C, strain MRC1, stronger effect = lower value 0.982 | locus YCL069W, strain vba3, stronger effect = lower value 0.99 | locus YCR088W, strain abp1, stronger effect = lower value 0.986 | locus YDL005C, strain med2, stronger effect = lower value 0.974 | locus YDL035C, strain GPR1, stronger effect = lower value 1.03 | locus YDL040C, strain nat1, stronger effect = lower value 0.988 | locus YDL074C, strain BRE1, stronger effect = lower value 1.02 | locus YDL101C, strain DUN1, stronger effect = lower value 1.01 | locus YDL134C, strain PPH21, stronger effect = lower value 1.01 | locus YDL185W, strain tfp1, stronger effect = lower value 1.05 | locus YDL192W, strain arf1, stronger effect = lower value 1.01 | locus YDR001C, strain nth1, stronger effect = lower value 0.982 | locus YDR069C, strain doa4, stronger effect = lower value 1.01 | locus YDR101C, strain arx1, stronger effect = lower value 1 | locus YDR137W, strain rgp1, stronger effect = lower value 0.954 | locus YDR159W, strain sac3, stronger effect = lower value 1.01 | locus YDR162C, strain NBP2, stronger effect = lower value 1.01 | locus YDR195W, strain ref2 0.996 | locus YDR297W, strain sur2, stronger effect = lower value 0.985 | locus YDR318W, strain mcm21, stronger effect = lower value 1.01 | locus YDR334W, strain swr1, stronger effect = lower value 0.975 | locus YDR335W, strain msn5, stronger effect = lower value 0.997 | locus YDR363W, strain ESC2, stronger effect = lower value 1.01 | locus YDR388W, stronger effect = lower value 1.01 | locus YDR392W, strain spt3, stronger effect = lower value 0.903 | locus YDR502C, strain sam2, stronger effect = lower value 1.01 | locus YEL003W, strain gim4, stronger effect = lower value 1 | locus YEL037C, strain rad23, stronger effect = lower value 0.979 | locus YEL061C, strain CIN8 (second series), stronger effect = lower value 0.985 | locus YEL061C, strain CIN8, stronger effect = lower value 1.01 | locus YER002W, strain NOP16, stronger effect = lower value 0.981 | locus YER015W, strain faa2, stronger effect = lower value 0.99 | locus YER016W, strain bim1, stronger effect = lower value 1.01 | locus YER110C, stronger effect = lower value 1.02 | locus YER111C, strain swi4, stronger effect = lower value 0.983 | locus YER155C, strain BEM2 (second series), stronger effect = lower value 0.978 | locus YER155C, strain BEM2, stronger effect = lower value 1.01 | locus YER167W, strain BCK2, stronger effect = lower value 1.01 | locus YFR010W, strain ubp6, stronger effect = lower value 0.978 | locus YGL078C, strain dbp3, stronger effect = lower value 1.01 | locus YGL086W, strain mad1, stronger effect = lower value 1 | locus YGL167C, strain pmr1, stronger effect = lower value 0.985 | locus YGL173C, strain kem1, stronger effect = lower value 0.975 | locus YGL227W, strain vid30, stronger effect = lower value 0.991 | locus YGL240W, strain doc1, stronger effect = lower value 0.996 | locus YGL248W, strain PDE1, stronger effect = lower value 1 | locus YGL253W, strain hxk2, stronger effect = lower value 0.995 | locus YGR135W, strain pre9, stronger effect = lower value 1.01 | locus YGR229C, strain SMI1, stronger effect = lower value 1.03 | locus YGR252W, strain gcn5, stronger effect = lower value 1.01 | locus YHR013C, strain ard1, stronger effect = lower value 0.961 | locus YHR027C, strain rpn1, stronger effect = lower value 0.986 | locus YHR030C, strain SLT2, stronger effect = lower value 1.01 and 0.988 | locus YHR079C, strain IRE1 (second series), stronger effect = lower value 1.01 | locus YHR079C, strain IRE1, stronger effect = lower value 0.988 | locus YHR094C, strain hxt1, stronger effect = lower value 1.02 | locus YHR129C, strain ARP1, stronger effect = lower value 1 | locus YHR142W, strain chs7, stronger effect = lower value 0.956 | locus YHR200W, strain rpn10, stronger effect = lower value 1.01 | locus YIL066C, strain RNR3, stronger effect = lower value 1.01 | locus YIL073C, strain SPO22, stronger effect = lower value 1.1 | locus YIL125W, strain kgd1, stronger effect = lower value 1.01 | locus YIR030C, strain dcg1, stronger effect = lower value 1.01 | locus YJL092W, strain hpr5, stronger effect = lower value 0.983 | locus YJL095W, strain BCK1 (second series), stronger effect = lower value 0.993 | locus YJL095W, strain BCK1, stronger effect = lower value 1 and 0.976 | locus YJL115W, strain asf1, stronger effect = lower value 0.971 | locus YJL129C, strain trk1, stronger effect = lower value 0.987 | locus YJL134W, strain LCB3, stronger effect = lower value 1.01 | locus YJL154C, strain vps35, stronger effect = lower value 0.982 | locus YJL164C, strain tpk1, stronger effect = lower value 0.987 | locus YJL166W, strain qcr8, stronger effect = lower value 0.969 | locus YJL168C, strain set2, stronger effect = lower value 1.01 | locus YJL187C, strain SWE1 (second series), stronger effect = lower value 1 | locus YJL187C, strain SWE1, stronger effect = lower value 0.987 | locus YJR043C, strain POL32, stronger effect = lower value 1.02
